Where “and” joins values, the source holds several entries; their conditions need not be identical. Identical values can stand only once. ± gives the standard deviation of the averaged measurements.
How the values were obtained:
DLD1 [1] = assay: cell viability (CellTiter-Glo) relative to plate median (fraction of plate median); higher = more viable cells; settings: 5 µM; treatment time 24 h; reporter: 7TFP
Outline: (§1)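 On parallel plates, a Tecan F500 reader recorded either firefly luciferase or CellTiterGlo luminescence. The plates held colorectal cancer cells stably transduced with lentiviral TCF/Wnt firefly luciferase reporters (7TFP or TCF4/Wnt), seeded in 384-well format and treated 24 h later with library compounds at a final 5 µM for 24 h. Per-well signals were normalised to the plate median (webcellHTS2, additive, no log transformation), and two independent replicates were averaged.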

HCT116 = assay: as above; settings: 5 µM; treatment time 24 h; reporter: TCF4/Wnt
Outline: as §1

SW480 [2] = assay: as above; settings: 5 µM; treatment time 24 h; reporter: 7TFP
Outline: as §1

DLD1 [3] = assay: TCF/Wnt firefly luciferase reporter signal relative to plate median (fraction of plate median); higher = higher Wnt reporter signal; settings: 5 µM; treatment time 24 h; reporter: 7TFP
Outline: as §1

SW480 [4] = assay: as above; settings: 5 µM; treatment time 24 h; reporter: 7TFP
Outline: as §1

Row | SMILES | cell viability (DLD1 [1]) | cell viability (HCT116) | cell viability (SW480 [2]) | TCF/Wnt firefly luciferase reporter signal (DLD1 [3]) | TCF/Wnt firefly luciferase reporter signal (SW480 [4])
1 | CNNC | 0.936 ± 0.021 | 0.866 ± 0.11 | 0.945 ± 0.017 | 1.03 ± 0.14 | 0.894 ± 0.14
2 | C#C[C@]1(O)CC[C@H]2[C@@H]3CCC4=CC(=O)CC[C@]4(C)[C@H]3CC[C@@]21C | 1.02 ± 0.042 | 1.06 ± 0.021 | 0.962 ± 0.048 | 1.05 ± 0.064 | 1.05 ± 0.076
3 | Nc1ccccc1C(=O)O [Anthranilic acid] | 0.906 ± 0.16 | 1 ± 0.037 | 0.98 ± 0.015 | 0.89 ± 0.044 | 1.04 ± 0.057
4 | [O-][n+]1ccccc1[S-].[O-][n+]1ccccc1[S-].[Zn+2] | 0.515 ± 0.32 | 0.19 ± 0.11 | 0.628 ± 0.13 | 0.216 ± 0.13 | 0.165 ± 0.15
5 | OC1CCCCC1N1CCC(c2ccccc2)CC1 (stereo not given) | 0.98 ± 0.0042 | 0.922 ± 0.069 | 1.04 ± 0.021 | 0.867 ± 0.1 | 0.92 ± 0.022
6 | CCNc1nc(Cl)nc(NC(C)C)n1 | 0.981 ± 0.017 | 1.07 ± 0.064 | 0.946 ± 0.023 | 0.965 ± 0.0071 | 0.976 ± 0.0071
7 | C/C=C(\C)C(=O)O[C@H]1C[C@@H](OC(C)=O)[C@@]2(C(=O)OC)CO[C@H]3[C@@H](O)[C@@](C)([C@]45O[C@@]4(C)[C@H]4C[C@@H]5O[C@@H]5OC=C[C@@]54O)[C@H]4[C@]1(CO[C@]4(O)C(=O)OC)[C@@H]32 | 0.998 ± 0.017 | 0.999 ± 0.087 | 0.959 ± 0.051 | 0.973 ± 0.052 | 0.962 ± 0.04
8 | CC1CC(Cl)CCC1C(=O)OC(C)(C)C (stereo not given) | 0.973 ± 0.052 | 1.045 ± 0.0071 | 0.956 ± 0.025 | 0.976 ± 0.034 | 0.989 ± 0.03
9 | N.N.[Cl][Pt][Cl] | 1.1 ± 0.11 | 1.07 ± 0.014 | 1.02 ± 0.014 | 0.939 ± 0.016 | 0.954 ± 0.08
10 | CC(=O)O[C@@H]1C[C@@]2(C)[C@H](c3ccoc3)C[C@H]3O[C@]32[C@]2(C)C(=O)C(O)=C3C(C)(C)C(=O)C=C[C@]3(C)[C@@H]12 | 0.901 ± 0.044 | 0.824 ± 0.14 | 1.09 ± 0.12 | 0.888 ± 0.03 | 0.831 ± 0.19
11 | CCCCC[C@H](O)c1c(O)cc2c(c1O)C(=O)c1c(O)cc(O)cc1C2=O [Averantin] | 1.02 ± 0.035 | 1.075 ± 0.0071 | 0.9935 ± 0.00071 | 1 ± 0.11 | 0.939 ± 0.14
12 | COc1cc2c(c(OC)c1OC)-c1ccc(OC)c(=O)cc1[C@@H](NC(C)=O)CC2 | 1.1 ± 0.057 | 0.636 ± 0.016 | 1.22 ± 0.099 | 0.77 ± 0.22 | 0.802 ± 0.13
13 | C=C[C@H]1CN2CC[C@H]1C[C@H]2[C@H](O)c1ccnc2ccccc12 | 1.03 ± 0.059 | 1.07 ± 0.042 | 1.01 ± 0.023 | 0.862 ± 0.061 | 0.981 ± 0.028
14 | O=C1c2ccccc2-c2cccc3cccc1c23 | 1 ± 0.084 | 0.852 ± 0.088 | 0.991 ± 0.028 | 0.912 ± 0.056 | 0.987 ± 0.033
15 | NCCCNCCSP(=O)(O)O | 1.02 ± 0.14 | 1.08 ± 0.071 | 1.06 ± 0.021 | 1.1 ± 0.028 | 1.05 ± 0.035
16 | CC1=CC(=O)c2c(O)cccc2C1=O | 0.0607 ± 0.019 | 0.229 ± 0.24 | 0.404 ± 0.51 | 0.0412 ± 0.032 | 0.157 ± 0.19
17 | C=C[C@H]1CN2CC[C@H]1C[C@@H]2[C@@H](O)c1ccnc2ccccc12 | 1.02 ± 0.055 | 0.963 ± 0.021 | 0.984 ± 0.023 | 1.03 ± 0.028 | 0.926 ± 0.014
18 | COc1cc2c(cc1O)CCN[C@@H]2C | 0.997 ± 0.0014 | 1.06 ± 0.099 | 1.015 ± 0.0071 | 0.89 ± 0.16 | 0.966 ± 0.049

Row | SMILES | cell viability (DLD1 [1]) | cell viability (HCT116) | cell viability (SW480 [2]) | TCF/Wnt firefly luciferase reporter signal (DLD1 [3]) | TCF/Wnt firefly luciferase reporter signal (SW480 [4])
19 | C=CCc1cc(OC)c2c(c1OC)OCO2 | 0.962 ± 0.15 | 0.864 ± 0.057 | 0.994 ± 0.023 | 0.876 ± 0.099 | 0.976 ± 0.033
20 | O=c1[nH]c2ccccc2n1C1CCN(CCCC(c2ccc(F)cc2)c2ccc(F)cc2)CC1 | 0.95 ± 0.013 | 0.922 ± 0.065 | 1.01 ± 0.019 | 1.02 ± 0.014 | 0.88 ± 0.12
21 | O=C([O-])c1ccccc1-c1c2cc(Br)c(=O)cc-2oc2[c]([Hg+])c([O-])c(Br)cc12.[Na+].[Na+].[OH-] | 0.955 ± 0.0071 | 0.961 ± 0.13 | 0.945 ± 0.0099 | 1 ± 0.15 | 0.934 ± 0.052
22 | CC(Cc1ccc(O)cc1)NCC(O)c1cc(O)cc(O)c1 (stereo not given) | 1.04 ± 0.068 | 1.1 ± 0.099 | 0.967 ± 0.012 | 0.9645 ± 0.0035 | 0.945 ± 0.013
23 | NCC(O)c1ccc(O)cc1 (stereo not given) | 0.972 ± 0.097 | 0.923 ± 0.015 | 0.972 ± 0.011 | 0.954 ± 0.21 | 0.943 ± 0.043
24 | CCCCCCCCCCCCCCCC[n+]1ccccc1 | 0.885 ± 0.07 | 0.797 ± 0.13 | 0.95 ± 0.028 | 0.773 ± 0.062 | 0.661 ± 0.073
25 | COc1ccc(C(CN(C)C)C2(O)CCCCC2)cc1 (stereo not given) | 1.06 ± 0.014 | 0.972 ± 0.035 | 1.03 ± 0.044 | 0.924 ± 0.069 | 0.907 ± 0.029
26 | CNC1CC(N)C(O)C(OC2OC(CO)C(O)C3OC4(OC(C(N)CO)C(O)C(O)C4O)OC23)C1O (stereo not given) | 0.983 ± 0.039 | 0.98 ± 0.029 | 0.985 ± 0.017 | 0.979 ± 0.073 | 0.988 ± 0.011
27 | CN(C)C(=O)Oc1cc(OC(=O)N(C)C)cc(C(O)CNC(C)(C)C)c1 (stereo not given) | 0.986 ± 0.021 | 1 ± 0.024 | 0.961 ± 0.044 | 0.911 ± 0.11 | 1.045 ± 0.0071
28 | COc1cc2c3cc1Oc1c(OC)c(OC)cc4c1[C@@H](Cc1cccc(c1)Oc1ccc(c(O)c1)C[C@@H]3N(C)CC2)N(C)CC4 | 1.03 ± 0.045 | 1 ± 0.028 | 1.12 ± 0.05 | 0.9605 ± 0.00071 | 1.12 ± 0.064
29 | NC(=O)C[S+]([O-])C(c1ccccc1)c1ccccc1 (stereo not given) | 0.952 ± 0.12 | 1.1 ± 0.05 | 1.02 ± 0.014 | 1.08 ± 0.064 | 1.02 ± 0.014
30 | O=P1(N(CCCl)CCCl)NCCCO1 (stereo not given) | 1.03 ± 0.035 | 0.955 ± 0.015 | 0.959 ± 0.051 | 1.1 ± 0.18 | 0.92 ± 0.014
31 | Nc1ccc([As](=O)(O)O)cc1 | 1.01 ± 0.021 | 1.09 ± 0.092 | 0.941 ± 0.04 | 0.976 ± 0.063 | 0.962 ± 0.028
32 | Cc1ccc(-c2nc3ccc(C)cn3c2CC(=O)N(C)C)cc1 | 1.02 ± 0.035 | 1.09 ± 0.16 | 0.955 ± 0.056 | 1.13 ± 0.085 | 0.988 ± 0.06
33 | CCOC(=O)C1C(C=C(C)C)C1(C)C (stereo not given) | 0.913 ± 0.11 | 0.961 ± 0.038 | 0.932 ± 0.05 | 0.906 ± 0.064 | 1.02 ± 0.035
34 | COc1c2c(c(CC=C(C)C)c3oc(=O)c(-c4ccc(O)cc4)c(O)c13)OC(C)(C)C=C2 | 0.9495 ± 0.0021 | 0.985 ± 0.064 | 1.01 ± 0.035 | 0.969 ± 0.016 | 0.985 ± 0.012
35 | O=c1ccc2cc(O[C@@H]3O[C@H](CO)[C@@H](O)[C@H](O)[C@H]3O)c(O)cc2o1 | 1.04 | 0.922 and 0.995 | 0.965 and 0.998 | 1.23 and 1.08 | 1.09 and 1.19
36 | CO[C@H]1C[C@H](O[C@H]2CC[C@@]3(C)[C@H](CC[C@@H]4[C@@H]3CC[C@]3(C)[C@@H](C5=CC(=O)OC5)[C@@H](OC(C)=O)C[C@]43O)C2)O[C@@H](C)[C@@H]1O | 1.26 ± 0.028 | 0.486 ± 0.31 | 1.31 ± 0.13 | 0.123 ± 0.13 | 0.171 ± 0.12

Reference: the supplement of paper PMC6522484
